The values below come from ChEMBL document CHEMBL1157539, “Thousands of chemical starting points for antimalarial lead identification” (Nature, 2010).

For this assay, the system named is Plasmodium falciparum. Briefly: GSK_TCMDC: Inhibition of Plasmodium falciparum Dd2 in whole red blood cells, using parasite LDH activity as an index of growth. Test compounds present at 2uM. The format is functional.
Broadly, the Inhibition is the drop in the measured response relative to a control, in per cent. For the compound `COc1cc(CNC[C@@H](O)[C@H](Cc2ccccc2)NC(=O)c2cc(C3CCCC3)cc(N3CCCS3(=O)=O)c2)cc(OC)c1.Cl`, the Inhibition worked out at 94%. Then `CC(C)(C)c1cc(Cn2ccnc2)cc(C(C)(C)C)c1O`, with 3%.

On to `NC1=NC2(CCCCC2)N(OCCCCCCc2ccccc2)C(N)=N1`, for which the Inhibition is on record as 69%. As for `CC(C)CC1c2[nH]c3ccccc3c2CCN1C(=O)CCc1ccccc1` (stereo not given), the Inhibition turned out to be 82%. Then `Cc1ccc(N2C(N)=NC(N)=NC2c2ccccc2)cc1.Cl` (stereo not given), with 1%; and `Cc1ccccc1C1CCN(C2CCC(NC(=O)/C=C/c3ccc4c(c3)OC(F)(F)O4)CC2)CC1` (stereo not given), with 39%; and `Cc1nc2sccn2c1C(=O)NCCc1ccccc1Cl`, with 1%. Then `CC(C)(C)c1ccc(CN2CCC(CNC(=O)c3cc(-c4cccc(Cl)c4)cs3)C2)cc1.O=C(O)C(F)(F)F` (stereo not given), with 83%. As for `O=C(c1cnn(-c2ccccc2)c1C(F)(F)F)N1CCN(c2ccnc3cc(Cl)ccc23)CC1`, the figure is 94%. `O=C(O)C(F)(F)F.O=S(=O)(NCCN1CCCC1)c1ccc(-c2ccc(CNCc3ccccc3)cc2)cc1F` came in with an Inhibition of 39%. In the case of `COc1ccc(-c2nonc2NC(=O)c2ccc(OC(C)C)cc2)cc1OC`, the Inhibition is given as 99%. As for `O=C(O)C(F)(F)F.c1ccc(-c2ccc(CNCc3ccc(-c4cccc(-c5nc6ccccc6[nH]5)c4)cc3)s2)nc1`, the Inhibition is 80%. `Cc1cccc2nc(-c3cccc(-c4ccc(NC(=O)COC(C)C)cc4)c3)[nH]c12`: the Inhibition is 11%. `CC(=O)N[C@H](C(=O)Nc1ccc(-c2ccc(-c3nc4cc(C(F)(F)F)ccc4[nH]3)s2)cc1)C(C)C` had an Inhibition of 61%. Then `CCCCCn1c(Sc2ccc(C#N)c([N+](=O)[O-])c2)nnc1-c1ccccc1`, with 15%; and `O=C(/C=C/c1ccc(Cl)cc1)NCCCCCN1CCCN(C(=O)Nc2cccc(Cl)c2)CC1`, with 10%. As for `Oc1ccc(-c2cncc(NCc3ccc(F)c(F)c3)c2)cc1`, the figure is 80%. For `Cl.O=C(NCCCCN1CCC(c2ccc3c(c2O)CCCC3)CC1)c1ccc(NC(=O)c2ccc(Cl)cc2)cc1`, the Inhibition was 100%. `COc1ccc(C(=O)O)cc1OCc1ccccc1` gave an Inhibition of 0%.

`COc1ccc(-c2nc(NC(=O)Cc3ccc4c(c3)OCCO4)sc2C)cc1` showed an Inhibition of 99%.

`CN(C)C(=O)CC(=O)NCc1cccc(Cl)c1` came in with an Inhibition of 3%. Consider `NC(=O)c1ccsc1NC(=O)CNC(c1ccccc1)c1ccc(Cl)cc1` (stereo not given), for which the Inhibition is 89%. In the case of `COc1ccc(CCN(C)CCOc2ccc(NC(=O)c3ccc([N+](=O)[O-])c4c(=O)c5ccccc5[nH]c34)cc2)cc1OC`, the Inhibition is 25%. For `O=C(Nc1ccc2c(c1)CCN2C1CCN(Cc2cccc(C(F)(F)F)c2)C1)c1ccco1` (stereo not given), the Inhibition amounted to 92%. As for `COc1ccc(-c2nc(NC(=O)CS(=O)(=O)c3ccc(C)cc3)sc2C)cc1`, the figure is 94%; as for `CC(C)CN(C)Cc1ccc(-c2ccc(-c3nc4ccccc4[nH]3)s2)cc1`, 76%; as for `COc1ccc2nc(N(CCCn3ccnc3)C(=O)C=Cc3cccs3)sc2c1.Cl`, 26%. Compound `COc1ccc(Nc2nccc(N3CCC(NC(=O)Nc4ccc5c(c4)OCO5)C3)n2)cc1` (stereo not given) yielded an Inhibition of 57%.

Take `CCc1cc2c(Sc3nnc(N)s3)ncnc2s1`: the Inhibition worked out at 65%. As for `CC(=O)N1N=C(c2[nH]c3ccc(Br)cc3c2C)OC1c1ccccc1` (stereo not given), the figure is 68%. In the case of `CN1CCN(CCCN(Cc2csc(-c3ccc(CNCc4ccccc4)cc3)n2)C(=O)Nc2cccc(Cl)c2)CC1.O=C(O)C(F)(F)F`, the Inhibition was found to be 67%.

Regarding `COc1ccccc1NC(=O)Nc1cccc(-c2cccc(-c3nc4cccc(C)c4[nH]3)c2)c1`, the Inhibition was determined as 90%.

With `COc1ccccc1-c1ccc(CNC(=O)C(CN2CCN(C)CC2)c2ccccc2)cc1` (stereo not given), the Inhibition is 4%.

With `O=C(O)C(F)(F)F.c1cc(CNC2CCCC2)cc(-c2ccc(CNc3ccc4ncccc4c3)cc2)c1`, the Inhibition came to 24%. Consider `COc1cc(CC2c3cc(O)c(Cl)cc3CCN2C)c(OC)cc1C.Cl` (stereo not given), for which the Inhibition was determined as 88%. As for `CCOC(=O)c1ccc(NC(=O)Nc2ccc(-c3ccc(-c4nc5cc(C(F)(F)F)ccc5[nH]4)cc3)cc2)cc1`, the figure is 52%; as for `CC1=C(C(=O)Nc2cc3cn[nH]c3cc2F)C(c2ccc(Cl)c(NS(C)(=O)=O)c2)CC(=O)N1` (stereo not given), 98%; as for `CCOc1ccc(Br)cc1/C=C/C(=O)Nc1ccc2c(c1)CCCN(C)C2.O=C(O)C(F)(F)F`, 17%. Then `CCC(Nc1noc(-c2c(-c3ccccc3)noc2C)n1)c1ccccc1` (stereo not given), with 85%. Then `C#CCOc1ccccc1CN1CCC(N2CCc3cc(NC(=O)c4cc(C)on4)ccc32)C1` (stereo not given), with 94%.
